Rango release inh = prevents RanGTP from dissociating the Rango-importin beta complex; O95149+P62826; Biochemical FRET Rango-importin beta, RanGTP-induced dissociation; Potency, µM (top dose mostly 46.1 µM); 340,000 tested, 0.071% active; AID 540253; note: nearly all actives have a fitted effect of over 45% in size
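Compounds sat 5 min at room temperature with 0.1 uM Rango biosensor plus 0.25 uM importin beta, then FRET pre-read. RanGTP-RCC1 (0.6 uM Ran, 2mM GTP, 0.2 uM RCC1) added for 45 min, and the CFP/YFP post-read measured blocked complex dissociation.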
TSG101-PTAP inh = blocks PTAP/TSG101 interaction to inhibit HIV-1 budding; Fluorescence polarization, FITC-PTAP peptide / Tsg101 binding; Potency, µM (series often up to 115 µM), most hits filed as inhibitors; 340,000 tested, under 10 active; AID 493005; active = well fitted inhibition curve with a large enough effect in the main read-out, with a control signal flat, not every such curve was filed as active
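Compounds were pin-transferred onto Tsg101 binding domain (10 uM final) in HEPES pH 7.5 buffer, then FITC-PTAP peptide was added at 50 nM final. After 20 min at RT, polarization reported peptide displacement across a qHTS concentration series.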
DRD3 antagonist = blocks the human D3 dopamine receptor; 360,000 tested, 2.5% active; D3R cells, DiscoveRx beta-arrestin luminescence, antagonist mode; hits give low values; max response, negative = inhibition, %; AID 652054; P35462; in the data active = max response below about -50%
Target sequence (P35462 whole entry, looked up): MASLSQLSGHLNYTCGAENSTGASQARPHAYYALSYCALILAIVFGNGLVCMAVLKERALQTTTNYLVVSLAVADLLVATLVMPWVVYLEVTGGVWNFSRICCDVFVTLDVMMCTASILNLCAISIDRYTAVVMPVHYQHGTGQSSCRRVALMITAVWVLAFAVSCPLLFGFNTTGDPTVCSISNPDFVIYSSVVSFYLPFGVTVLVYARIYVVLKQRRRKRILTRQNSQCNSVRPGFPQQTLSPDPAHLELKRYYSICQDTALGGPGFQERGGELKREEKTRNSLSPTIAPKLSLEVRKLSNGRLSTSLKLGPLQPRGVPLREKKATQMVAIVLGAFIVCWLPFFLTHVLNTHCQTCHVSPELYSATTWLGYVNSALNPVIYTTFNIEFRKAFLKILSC
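Cells expressing the human receptor were seeded at 1500 cells/well, incubated overnight at 37 degrees C in 5% CO2, then exposed to library compounds with dopamine controls for 90 minutes at 37 degrees C before luminescent detection.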
Rango-impB inh = prevents formation of the Rango-importin beta complex. Q14974. Rango CFP/YFP FRET sensor + importin beta, 45 min. Potency, µM (titrated, usually from 92.2 µM). 340,000 tested, 0.031% active; note: nearly all actives have a fitted effect of over 15% in size
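Inhibition scored from the CFP 486 nm/YFP 530 nm FRET ratio 45 min after adding 0.125 microM importin beta to 50 nM Rango biosensor preincubated 5 min with compound (room temperature, PBS with DTT, Tween-20, BSA). No-importin wells as positive control.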
MmCpn inh = M. maripaludis TRiC chaperonin inhibition | purified Mm-Cpn ATPase, ADP Transcreener TR-FRET | Potency, µM (highest dose often 76.9 µM), usual class: inhibitors | 330,000 tested, 0.031% active | AID 504842; active = well fitted inhibition curve with a large enough effect; note: nearly all actives have a fitted effect of over 80% in size
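Purified archaeal chaperonin (25 nM final) was preincubated with compound for 10 min at 37°C, then ATP (10 uM final) was added for 30 min at 37°C in Tris pH 7.4/KCl/MgCl2/DTT buffer. ADP was quantified by HTRF Transcreener TR-FRET.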
D3 ag = D3 dopamine receptor (human) agonism. 410,000 tested, 0.58% active. max activation, %. AID 652048. D3R DiscoveRx beta-arrestin cells, luminescence, 90 min; in the data active = max activation above about 30%
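Agonist-mode cell screen: cells plated at 1500/well and incubated overnight at 37 °C, then exposed to library compounds for 90 min at 37 °C. Detection reagent was added for 30–60 min at room temperature, and luminescence was read.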
A number is an active result. Rows were chosen to be rich in hits. Some 2.9% of all compounds tested hit in one or more screens of this group. Unless noted, calls come from the whole dose curve.

`N/C(=N\OC(=O)CCC1CCCC1)c1cccnc1` gave Rango release inh inactive, TSG101-PTAP inh inactive, DRD3 antagonist inactive, Rango-impB inh inactive, MmCpn inh inactive and D3 ag inactive.
For CC1CCN(CCOc2ccc(C(=O)c3ccccc3)cc2)CC1 the results were Rango release inh inactive, TSG101-PTAP inh inactive, DRD3 antagonist inactive, Rango-impB inh inactive, MmCpn inh inactive and D3 ag inactive.
`Cc1cc(O)c(C(=O)/C=C/c2cccc([N+](=O)[O-])c2)c(=O)o1` gave Rango release inh inactive, TSG101-PTAP inh inactive, DRD3 antagonist inactive, Rango-impB inh inactive, MmCpn inh inactive and D3 ag inactive.
`CC(C)(C)n1nnnc1C(c1ccccc1OC(F)(F)F)N1CCN(C/C=C/c2ccccc2)CC1` (stereo not given) gave DRD3 antagonist inactive and D3 ag inactive.
Screening NCCO returned D3 ag inactive.
O=C(Nc1c(-c2ccc3c(c2)OCO3)[nH][nH]c1=O)c1ccc2c(c1)OCO2 was read as DRD3 antagonist -78 and D3 ag inactive.
For CCOC(=O)COc1ccc2c(C)c(CCN(CC)CC)c(=O)oc2c1 the results were D3 ag inactive.
`C[C@H]1C[C@H]2[C@@H]3CCC4=CC(=O)C=C[C@]4(C)[C@H]3C(=O)C[C@]2(C)[C@@]1(O)C(=O)CO` gave D3 ag inactive.
`O=C(CCn1c(=O)c2cccn2c2ccccc21)Nc1ccc(F)cc1` gave Rango release inh inactive, TSG101-PTAP inh inactive, DRD3 antagonist -65.0, Rango-impB inh inactive, MmCpn inh inactive and D3 ag inactive.
`Cc1ccc(C)c(N2CCN(CCCNC(=O)CCn3c(=O)c4cccn4c4cccnc43)CC2)c1` gave Rango release inh inactive, TSG101-PTAP inh inactive, DRD3 antagonist inconclusive, Rango-impB inh inactive, MmCpn inh inactive and D3 ag inactive.
`CCOC(=O)c1[nH]c2ccccc2c1NC(=S)Nc1cccc(C)c1` gave Rango release inh inactive, TSG101-PTAP inh inactive, DRD3 antagonist -53, Rango-impB inh inconclusive, MmCpn inh inactive and D3 ag inactive.
Screening CCOC(=O)Cc1csc(NC(=O)CSc2nnc(C)n2C)n1 returned Rango release inh inactive, TSG101-PTAP inh inactive, DRD3 antagonist inactive, Rango-impB inh inactive, MmCpn inh inactive and D3 ag inactive.
For Cc1ccc(Cl)cc1NC(=O)C1CCCN(S(=O)(=O)c2cccc3cccnc23)C1 (stereo not given) the results were D3 ag inactive.
`Cc1oc(=O)cc(OCc2ccccc2)c1C` gave Rango release inh inactive, TSG101-PTAP inh inactive, DRD3 antagonist inconclusive, Rango-impB inh inactive, MmCpn inh inactive and D3 ag inactive.
Screening Cc1cccc(NC(=O)c2ccc(CN3CCN(Cc4ccccc4)CC3)cc2)c1 returned Rango release inh inactive, TSG101-PTAP inh inactive, DRD3 antagonist inactive, Rango-impB inh inactive, MmCpn inh inactive and D3 ag inactive.
For O=C(OCn1ncc(Cl)c(Cl)c1=O)c1ccccc1Cl the results were Rango release inh inactive, TSG101-PTAP inh inactive, DRD3 antagonist -70, Rango-impB inh inactive, MmCpn inh inconclusive and D3 ag inactive.
For COc1ccc([N+](=O)[O-])cc1NC(=S)Nc1ccccc1 the results were Rango release inh inactive, TSG101-PTAP inh inactive, DRD3 antagonist inactive, Rango-impB inh inactive, MmCpn inh inactive and D3 ag inactive.
For COc1ccc(C(=O)NC(NC(=S)Nc2ccc(S(N)(=O)=O)cc2)C(Cl)(Cl)Cl)cc1 (stereo not given) the results were Rango release inh inactive, TSG101-PTAP inh inactive, DRD3 antagonist -75.3, Rango-impB inh inactive, MmCpn inh inactive and D3 ag inactive.
Screening O=C(/C=C/c1cccc(Cl)c1Cl)OCC(=O)N1CCOCC1 returned Rango release inh inactive, TSG101-PTAP inh inactive, DRD3 antagonist -59, Rango-impB inh inactive, MmCpn inh inactive and D3 ag inactive.
Screening Clc1ccc(OCCCCN2CCCCC2)cc1 returned Rango release inh inactive, TSG101-PTAP inh inactive, DRD3 antagonist -61.7, Rango-impB inh inactive, MmCpn inh inactive and D3 ag inactive.
Screening Cc1ccc(C)c(NC(=O)CCS(=O)(=O)c2cccc3nsnc23)c1 returned D3 ag inactive.
CC(=O)OCC1=C[C@@H]2OC(=O)C3=CO[C@@H](O[C@@H]4O[C@H](CO)[C@@H](O)[C@H](O)[C@H]4O)[C@H]1[C@@H]32 was read as Rango release inh inactive, TSG101-PTAP inh inactive, DRD3 antagonist inactive, Rango-impB inh inactive, MmCpn inh inactive and D3 ag 70.
CCOc1ccc(-c2cc3nc(C4CCN(C(=O)OC(C)(C)C)CC4)c(C(=O)Nc4cccc(Cl)c4C)cn3n2)cc1 was read as D3 ag inactive.
`CCCCNS(=O)(=O)CCNCc1ccco1` gave Rango release inh inactive, TSG101-PTAP inh inactive, DRD3 antagonist inactive, Rango-impB inh inactive, MmCpn inh inactive and D3 ag 43.1.
Screening COc1ccc(OC)c(NC(=O)CCCc2nnc3n(C(C)C)c(=O)c4sccc4n23)c1 returned D3 ag inactive.
Screening CCO[C@@H]1OC(C(=O)O)=C[C@H](C2CCCCC2)[C@H]1CCCO returned Rango release inh inactive, TSG101-PTAP inh inactive, DRD3 antagonist inactive, Rango-impB inh inactive and D3 ag 34.7.
Screening CCOC(=O)c1c(CN2CCCCC2)n(C)c2cc(Br)c(O)c(CN(C)C)c12 returned Rango release inh inactive, TSG101-PTAP inh inactive, DRD3 antagonist -68, Rango-impB inh inactive, MmCpn inh inactive and D3 ag inactive.
`CC(C)[C@@H]1CN=C(N)N1C[C@@H]1CCCN1C[C@H](C)N1C[C@@H](Cc2ccccc2)N(CCc2ccc(Cl)c(Cl)c2)C1=N` gave Rango release inh inactive, TSG101-PTAP inh inactive, DRD3 antagonist -59.5, Rango-impB inh inactive, MmCpn inh inactive and D3 ag inactive.
For CCCNC(=O)C1(C)CCCN(Cc2csc(-c3ccccc3)n2)C1 (stereo not given) the results were DRD3 antagonist -66 and D3 ag 45.
Screening On1ccccc1=S returned Rango release inh inactive, TSG101-PTAP inh inactive, DRD3 antagonist -139.6, Rango-impB inh inactive, MmCpn inh inactive and D3 ag inactive.
For CCCCN(CC)C(=O)Cn1c(=O)n(-c2ccc(OCC)cc2)c(=O)c2c3c(sc21)CCC3 the results were D3 ag inactive.

High-throughput results as filed in PubChem.
